Laboratory results published in PubChem BioAssay (Tox21).
Inconclusive results are not listed. Calls of active or inactive are those of the source. Unless noted, calls follow the shape of the dose curve; as a rule, active = well fitted curve in the direction sought with a large enough effect in the repeat runs; inconclusive = weak or mixed curves; inactive = no such curve, though single readings can be large; an effect the other way counts as inactive or inconclusive.

How the values were obtained:
[1] = qHTS assay to identify small molecule agonists of the androgen receptor (AR) signaling pathway in the presence of an antagonist - cell viability counter screen (AID 1259379); also: nearly all actives have a fitted effect of over 25% in size; also: potency is read from the fitted curve at half-maximal effect;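 as to activity change, negative = cytotoxicity: MDA-kb2 human breast cancer cells carrying an MMTV luciferase reporter; series mostly up to about 92 µM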
In short: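 Seed MDA-kb2 at 3,000 cells/well; incubate 5 hr, 37C, 0% CO2. Add nilutamide to 3.0uM final, then pin compounds at 15 concentrations. Incubate 16 hr. Add CellTiter-Fluor at 15 hr, read fluorescence after 1 hr.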

[2] = qHTS assay to identify small molecule agonists of the estrogen receptor beta (ER-beta) signaling pathway - cell viability counter screen (AID 1259380); also: nearly all actives have a fitted effect of over 30% in size; also: potency is read from the fitted curve at half-maximal effect
In short: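 CellTiter-Glo read, 30 min RT, same wells as bla assay; cells ER-beta-UAS-bla HEK293T; 16 hr compound, 37C; medium 2% charcoal-stripped FBS.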

[3] = qHTS assay to identify small molecule antagonists of the estrogen receptor beta (ER-beta) signaling pathway - cell viability counter screen (AID 1259382); also: nearly all actives have a fitted effect of over 55% in size; also: potency is read from the fitted curve at half-maximal effect;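 as to activity change, negative = cytotoxicity: HEK293T cells carrying ER-beta-UAS-bla reporter stimulated with estradiol; series mostly up to about 92 µM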
In short: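 In this multiplexed counter screen, cells were seeded at 2,000 per well in medium with 2% charcoal-stripped FBS and incubated 6 hr before compound and 1nM final E2 were added. Sixteen hours later, ATP-based luminescence reported viability.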

[4] = biological target: Estrogen receptor (Homo sapiens) (UniProt P03372); assay: qHTS assay to identify small molecule agonists of the estrogen receptor alpha (ER-alpha) signaling pathway in the presence of an antagonist (AID 1259383; calls by dose curve; also: top concentration of the series differs between compounds; nearly all actives have a fitted effect of over 15% in size)
In short: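 Stably transfected VM7Luc4E2 reporter cells, kept 5 days in charcoal-stripped serum, received ICI-182,780 at 10.0nM final before compound addition. Following 22hr incubation at 37C and 5% CO2, luciferase signal was read by luminescence.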

[5] = qHTS assay to identify small molecule agonists or antagonists of the thyroid stimulating hormone receptor (TSHR) signaling pathway - wild type cell line counter screen (AID 1259384; calls by dose curve)
In short: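 Wild-type HEK293 cells were plated 18 h at 37 C/5% CO2, pin-dosed with compound plus Ro20-1724 medium, held 30 min at room temperature, then given cAMP-d2 and anti-cAMP-cryptate; fluorescence was read after 1 h. Fifteen concentrations, triplicate.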

[6] = biological target: Thyrotropin receptor (Homo sapiens) (UniProt P16473); assay: qHTS assay to identify small molecule antagonists of the thyroid stimulating hormone receptor (TSHR) signaling pathway (AID 1259385; calls by dose curve; also: nearly all actives have a fitted effect of over 20% in size; also: potency is read from the fitted curve at half-maximal effect)
In short: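 TSHR-HEK293 cells were plated and held 18 h at 37C/5% CO2, then given compound plus Ro20-1724 and stimulated with TSH at 1.5 ng/mL final. After 30 min at room temperature, cAMP was detected with cAMP-d2/anti-cAMP-cryptate (1 h) by fluorescence.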

[7] = qHTS assay to identify small molecule agonists of the estrogen receptor alpha (ER-alpha) signaling pathway in the presence of an antagonist - cell viability counter screen (AID 1259386);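 also: cells exposed to compounds for 22 h at 37 °C before the viability read; nearly all actives have a fitted effect of over 30% in size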; also: potency is read from the fitted curve at half-maximal effect; as to activity change, negative = cytotoxicity: series mostly up to about 92 µM
In short: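 Viability counter screen using VM7Luc4E2 (full-length ER-alpha, four ERE-luciferase). The cells were treated with compounds alongside ICI-182,780 10.0nM for 22hr, and live-cell protease fluorescence was quantified with CellTiter-Fluor.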

[8] = biological target: Progesterone receptor (Homo sapiens) (UniProt P06401); assay: qHTS assay to identify small molecule agonists of the progesterone receptor (PR) signaling pathway (AID 1346784; calls by dose curve; also: nearly all actives have a fitted effect of over 30% in size)
In short: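 Agonist qHTS: compounds pinned onto 3,000 PR-UAS-bla HEK 293T cells per well in charcoal-stripped serum medium, 16hr at 37C, then beta-lactamase activity measured by LiveBLAzer FRET fluorescence after 2 hours at room temperature.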

[9] = biological target: Progesterone receptor (Homo sapiens) (UniProt P06401); assay: qHTS assay to identify small molecule antagonists of the progesterone receptor (PR) signaling pathway (AID 1346795; active = well fitted inhibition curve with a large enough effect in the signal ratio in the repeat runs, not every such curve was filed as active; the % refers to the signal ratio; also: potency is read from the fitted curve at half-maximal effect)
In short: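 Antagonist mode with agonist R5020 at 1 nM final and 16 hr incubation at 37C. Reporter was beta-lactamase driven by UAS in HEK293T (PR-UAS-bla), 2% charcoal-stripped serum; signal from LiveBLAzer FRET substrate, 2 hr at room temperature.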

[10] = biological target: Androgen receptor (Homo sapiens) (UniProt P10275); assay: qHTS assay to identify small molecule agonists of the androgen receptor (AR) signaling pathway in the presence of an antagonist (AID 1259381; calls by dose curve; also: nearly all actives have a fitted effect of over 15% in size)
In short: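 Test compounds at 15 concentrations were incubated for 16hr with MDA-kb2 reporter cells in presence of 3.0uM nilutamide (final). Signal: ONE-Glo luciferase luminescence.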
% is scaled to controls: 0 for no effect and ±100 for the full control effect.

Androgen receptor (Homo sapiens), sequence (P10275 whole entry, looked up): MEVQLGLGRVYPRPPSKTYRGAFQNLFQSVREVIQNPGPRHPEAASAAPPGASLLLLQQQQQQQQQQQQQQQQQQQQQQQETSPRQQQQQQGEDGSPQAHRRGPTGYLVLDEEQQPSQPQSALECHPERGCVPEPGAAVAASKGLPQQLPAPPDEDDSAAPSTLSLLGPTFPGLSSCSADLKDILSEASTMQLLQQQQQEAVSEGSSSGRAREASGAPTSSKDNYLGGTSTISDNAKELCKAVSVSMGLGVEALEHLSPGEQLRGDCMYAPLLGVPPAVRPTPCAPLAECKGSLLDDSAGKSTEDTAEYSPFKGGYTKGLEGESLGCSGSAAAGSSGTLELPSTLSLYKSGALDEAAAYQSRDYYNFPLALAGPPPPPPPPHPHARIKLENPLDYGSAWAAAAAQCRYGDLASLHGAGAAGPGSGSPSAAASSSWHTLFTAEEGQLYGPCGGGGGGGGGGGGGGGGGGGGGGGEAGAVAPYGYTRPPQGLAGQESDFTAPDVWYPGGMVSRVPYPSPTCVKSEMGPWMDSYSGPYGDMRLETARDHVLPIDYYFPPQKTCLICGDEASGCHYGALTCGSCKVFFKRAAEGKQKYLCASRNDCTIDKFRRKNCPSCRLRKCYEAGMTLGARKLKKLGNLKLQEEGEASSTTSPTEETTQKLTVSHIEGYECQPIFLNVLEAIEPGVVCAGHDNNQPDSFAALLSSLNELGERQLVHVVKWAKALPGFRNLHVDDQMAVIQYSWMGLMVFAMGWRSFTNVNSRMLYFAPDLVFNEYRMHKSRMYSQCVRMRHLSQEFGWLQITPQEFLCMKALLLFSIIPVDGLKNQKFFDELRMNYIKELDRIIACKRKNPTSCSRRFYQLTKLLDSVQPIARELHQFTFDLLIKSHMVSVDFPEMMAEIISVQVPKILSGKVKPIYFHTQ
Thyrotropin receptor (Homo sapiens), sequence (P16473 whole entry, looked up): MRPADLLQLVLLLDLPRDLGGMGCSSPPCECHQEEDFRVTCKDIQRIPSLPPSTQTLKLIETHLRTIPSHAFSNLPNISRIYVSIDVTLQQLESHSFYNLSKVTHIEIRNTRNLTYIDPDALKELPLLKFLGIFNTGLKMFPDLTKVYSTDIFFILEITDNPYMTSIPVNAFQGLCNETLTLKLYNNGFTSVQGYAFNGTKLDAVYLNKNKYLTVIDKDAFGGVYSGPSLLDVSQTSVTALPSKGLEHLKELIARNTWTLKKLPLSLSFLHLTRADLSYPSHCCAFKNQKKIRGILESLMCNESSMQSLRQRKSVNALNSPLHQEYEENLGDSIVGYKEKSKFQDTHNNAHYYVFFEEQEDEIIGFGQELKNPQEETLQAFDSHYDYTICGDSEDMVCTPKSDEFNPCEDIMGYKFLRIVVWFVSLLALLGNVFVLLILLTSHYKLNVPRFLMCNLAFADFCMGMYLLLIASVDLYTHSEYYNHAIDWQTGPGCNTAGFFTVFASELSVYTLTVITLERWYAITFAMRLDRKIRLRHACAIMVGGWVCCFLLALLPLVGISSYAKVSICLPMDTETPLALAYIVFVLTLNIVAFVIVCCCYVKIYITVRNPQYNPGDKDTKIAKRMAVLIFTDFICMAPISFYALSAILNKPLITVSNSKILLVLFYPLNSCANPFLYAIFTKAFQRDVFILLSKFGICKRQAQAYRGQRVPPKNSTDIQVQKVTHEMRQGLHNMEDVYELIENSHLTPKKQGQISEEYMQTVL
Progesterone receptor (Homo sapiens), sequence (P06401 whole entry, looked up): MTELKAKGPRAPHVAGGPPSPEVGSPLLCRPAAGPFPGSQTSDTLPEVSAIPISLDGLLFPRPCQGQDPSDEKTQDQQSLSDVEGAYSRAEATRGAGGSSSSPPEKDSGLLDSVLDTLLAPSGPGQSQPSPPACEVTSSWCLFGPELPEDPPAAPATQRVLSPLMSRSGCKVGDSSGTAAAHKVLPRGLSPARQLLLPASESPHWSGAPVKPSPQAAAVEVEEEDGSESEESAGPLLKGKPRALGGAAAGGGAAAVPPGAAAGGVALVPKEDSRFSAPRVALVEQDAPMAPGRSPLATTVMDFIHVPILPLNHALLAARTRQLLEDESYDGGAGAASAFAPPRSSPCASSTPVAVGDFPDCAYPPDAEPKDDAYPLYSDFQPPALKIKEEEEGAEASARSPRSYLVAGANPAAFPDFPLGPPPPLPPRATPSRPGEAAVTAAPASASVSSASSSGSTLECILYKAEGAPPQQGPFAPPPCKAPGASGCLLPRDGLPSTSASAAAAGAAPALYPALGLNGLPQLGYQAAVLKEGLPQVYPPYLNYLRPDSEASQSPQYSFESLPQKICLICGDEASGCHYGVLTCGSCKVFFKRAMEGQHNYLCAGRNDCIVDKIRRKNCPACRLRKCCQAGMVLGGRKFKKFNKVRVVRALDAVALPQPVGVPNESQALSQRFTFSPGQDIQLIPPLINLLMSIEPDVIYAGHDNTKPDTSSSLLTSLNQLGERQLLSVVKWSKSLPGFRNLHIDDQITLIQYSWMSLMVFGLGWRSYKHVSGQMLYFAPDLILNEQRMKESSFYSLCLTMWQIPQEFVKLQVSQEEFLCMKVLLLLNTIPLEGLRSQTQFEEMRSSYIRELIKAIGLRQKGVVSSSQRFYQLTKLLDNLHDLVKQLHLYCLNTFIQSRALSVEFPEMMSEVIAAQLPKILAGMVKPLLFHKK
Estrogen receptor (Homo sapiens), sequence (P03372 whole entry, looked up): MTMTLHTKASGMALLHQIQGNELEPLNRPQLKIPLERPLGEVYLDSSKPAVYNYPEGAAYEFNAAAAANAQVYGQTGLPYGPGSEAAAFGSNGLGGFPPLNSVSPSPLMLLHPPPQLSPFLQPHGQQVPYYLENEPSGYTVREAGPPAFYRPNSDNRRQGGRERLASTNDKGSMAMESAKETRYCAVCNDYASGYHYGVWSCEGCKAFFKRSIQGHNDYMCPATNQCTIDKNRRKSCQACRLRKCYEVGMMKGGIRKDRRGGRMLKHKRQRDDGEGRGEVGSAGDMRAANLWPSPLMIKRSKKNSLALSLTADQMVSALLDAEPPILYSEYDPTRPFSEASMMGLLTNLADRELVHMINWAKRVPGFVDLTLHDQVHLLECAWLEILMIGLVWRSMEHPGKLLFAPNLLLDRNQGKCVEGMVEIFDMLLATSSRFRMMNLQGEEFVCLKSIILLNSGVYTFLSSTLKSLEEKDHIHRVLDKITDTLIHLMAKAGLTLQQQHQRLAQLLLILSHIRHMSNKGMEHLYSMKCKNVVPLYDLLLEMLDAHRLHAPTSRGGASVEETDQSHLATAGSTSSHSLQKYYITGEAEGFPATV

C1CCSC1
inactive: Potency [1] | Potency [2] | Potency [3] | Potency [4] | Potency [5] | Potency [6] | Potency [7] | outcome [8] | Potency [9]

C=C(C)CCO
inactive: Potency [1] | Potency [2] | Potency [3] | Potency [4] | Potency [5] | Potency [6] | outcome [8] | Potency [9]

ClC(c1ccccc1)(c1ccccc1)c1ccccc1
inactive: Potency [1] | Potency [2] | Potency [3] | Potency [7] | outcome [8]

CCN(CCC#N)c1ccc(N=Nc2ccc([N+](=O)[O-])cc2)cc1
inactive: Potency [1] | Potency [2] | Potency [10] | Potency [3] | Potency [5] | Potency [6] | Potency [7] | outcome [8] | Potency [9]

C=C[Si](C)(C)Cl
inactive: activity change, negative = cytotoxicity [1] -1.9% [at 8.39 µM] | activity change, negative = cytotoxicity [2] 0.271% [at 8.39 µM] | activity change, negative = cytotoxicity [3] 6.43% [at 8.39 µM] | activation [4] -1.47% [at 8.39 µM] | cAMP activity change [5] -4.27% [at 8.39 µM, active compounds read high] | activity change, negative = inhibition [6] 0.177% [at 8.39 µM] | activity change, negative = cytotoxicity [7] 0.757% [at 8.39 µM] | activation [8] 0.63% [at 8.39 µM] | activity change, negative = inhibition [9] 4.87% [at 8.39 µM]

COC(=O)c1ccc([N+](=O)[O-])cc1
inactive: Potency [1] | Potency [2] | Potency [10] | Potency [3] | Potency [7]

CC1CCC(C(C)(C)O)CC1 (centres undefined)
inactive: Potency [1] | Potency [2] | Potency [10] | Potency [3] | outcome [8]

SC1CCCCC1
inactive: Potency [1] | Potency [2] | Potency [3] | outcome [8]

Cc1ccc2n[nH]nc2c1
inactive: Potency [1] | Potency [2] | Potency [3] | Potency [4] | Potency [5] | Potency [7] | outcome [8] | Potency [9]

CSc1ccc(O)cc1C
active: Potency [2] 61.1 µM
inactive: Potency [1] | Potency [10] | Potency [4] | Potency [5] | Potency [6] | outcome [8]

CC1(C)[C@H](C(=O)OCc2cccc(Oc3ccccc3)c2)[C@@H]1C=C(Cl)Cl
inactive: Potency [1] | Potency [10] | Potency [3] | Potency [4] | Potency [5] | Potency [6] | Potency [7] | outcome [8] | Potency [9]

COc1ccc(OC)c(N=Nc2c(O)ccc3ccccc23)c1
active: Potency [1] 24.3 µM | Potency [2] 30.6 µM
inactive: Potency [5] | outcome [8] | Potency [9]

[Cl][Dy]([Cl])[Cl]
inactive: Potency [1] | Potency [2] | Potency [3] | Potency [4] | Potency [5] | outcome [8]

C=C(C)C1CCC(C)CC1O (centres undefined)
inactive: Potency [1] | Potency [2] | Potency [3] | Potency [5] | Potency [6] | Potency [7] | outcome [8]

CN1CCN(CCCN2c3ccccc3Sc3ccc(Cl)cc32)CC1
inactive: Potency [1] | Potency [4] | Potency [5] | Potency [7] | outcome [8]
active: Potency [2] 21.1 µM | Potency [3] 13.3 µM | Potency [6] 26.6 µM

COc1cc(OC)nc(NC(=O)NS(=O)(=O)Nc2ccccc2C(=O)N(C)C)n1
inactive: Potency [1] | Potency [2] | Potency [3] | Potency [4] | Potency [5] | Potency [6] | Potency [7] | outcome [8] | Potency [9]

c1ccc(-c2ccc(C(c3ccccc3)n3ccnc3)cc2)cc1 (centres undefined)
active: Potency [2] 29.8 µM | Potency [9] 5.96 µM
inactive: Potency [1] | Potency [4] | Potency [7]

COc1cc(/C=C/C(=O)CC(=O)/C=C/c2ccc(O)c(OC)c2)ccc1O
active: Potency [1] 54.8 µM | Potency [2] 69 µM | Potency [7] 61.5 µM
inactive: Potency [10] | Potency [4] | Potency [5]

Cc1ccc(C=O)cc1
inactive: Potency [1] | Potency [2] | Potency [3] | Potency [4] | Potency [5] | Potency [6] | Potency [7] | outcome [8] | Potency [9]

[Cl][Eu]([Cl])[Cl]
inactive: Potency [1] | Potency [2] | Potency [3] | Potency [4] | Potency [7] | outcome [8]

CC(c1cc(C(C)(C)C)cc(C(C)(C)C)c1O)c1cc(C(C)(C)C)cc(C(C)(C)C)c1O
inactive: Potency [1] | Potency [2] | Potency [3] | Potency [4] | Potency [5] | outcome [8] | Potency [9]

CC/C=C(\C)C=O
inactive: Potency [1] | Potency [2] | Potency [3] | Potency [4] | Potency [5] | Potency [7] | outcome [8] | Potency [9]

NC(=O)C1CO1 (centres undefined)
inactive: Potency [1] | Potency [2] | Potency [3] | Potency [4] | Potency [7] | outcome [8] | Potency [9]

O=C(NCc1ncc(C(F)(F)F)cc1Cl)c1c(Cl)cccc1Cl
inactive: Potency [10] | Potency [4] | Potency [7] | outcome [8]
active: Potency [1] 17.2 µM | Potency [2] 43.3 µM | Potency [9] 24.3 µM

c1ccc(C[P+](c2ccccc2)(c2ccccc2)c2ccccc2)cc1
active: Potency [1] 2.73 µM | Potency [7] 27.3 µM
inactive: Potency [3] | Potency [4] | Potency [5] | outcome [8] | Potency [9]

CCOC(=O)[C@H](O)[C@@H](O)C(=O)OCC
inactive: Potency [1] | Potency [10] | Potency [3] | Potency [4] | Potency [7] | outcome [8] | Potency [9]

O=C1OC(=O)c2cc(-c3ccc4c(c3)C(=O)OC4=O)ccc21
inactive: Potency [1] | Potency [3] | Potency [4] | Potency [5] | Potency [6] | Potency [7] | outcome [8] | Potency [9]

C/C=C/C(=O)OCC(C)C
inactive: Potency [1] | Potency [10] | Potency [3] | Potency [4] | Potency [5] | Potency [7] | outcome [8]

COc1cc(C(C)C)ccc1C
inactive: activity change, negative = cytotoxicity [1] 2.05% [at 19 µM] | activation [10] 0.232% [at 19 µM] | activity change, negative = cytotoxicity [3] -0.566% [at 19 µM] | cAMP activity change [5] 3.96% [at 18.9 µM, active compounds read high] | activity change, negative = cytotoxicity [7] -2.95% [at 19 µM] | activation [8] 2.45% [at 19 µM] | activity change, negative = inhibition [9] 2.91% [at 18.9 µM]
